Some test systems named below: HCT-15 colon; HT29 colon; SNB-75 CNS; SNB-19 CNS; U251 CNS; PC-3 prostate; SK-MEL-5 melanoma; UACC-62 melanoma; LOX IMVI melanoma; SK-MEL-28 melanoma; SK-MEL-2 melanoma; EKVX NSCLC; SN12C renal; UO-31 renal; TK-10 renal; ACHN renal; CAKI-1 renal; A498 renal; MOLT-4 leukemia; CCRF-CEM leukemia.
Common to all, as to test: NCI-60 one-dose screen, 48 h (100 = growth as untreated, 0 = no growth, -100 = all killed)
Holding throughout (conditions): 10 µM unless noted

Compounds without any hit were thinned out: in the full panel of roughly 83,000, 20% have a hit.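 Single-dose data. Exposure time 48 hours. Values below 10 considered active.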 A number with no mark means an inactive call. Calls of active or inactive are those of the source.

As for `C[N+]1=C(/C=C/c2ccc(O)c3ncccc23)C(C)(C)c2ccccc21`, the growth is 25% in the assay with HCT-15 colon; 96.9% in the assay with HT29 colon; 30.8% in the assay with SNB-75 CNS; 27.9% in the assay with SNB-19 CNS; 17.1% in the assay on U251 CNS; 71.2% in the assay with PC-3 prostate. In addition, the growth was 1.13% (active) in the assay on SK-MEL-5 melanoma; 39.2% with UACC-62 melanoma; 40.4% in the assay with LOX IMVI melanoma; 51.5% in the assay with SK-MEL-28 melanoma; 44.9% in the assay on SK-MEL-2 melanoma; 58.7% in the assay with EKVX NSCLC. Besides, the growth in the assay on SN12C renal is 42.7%; in the assay with UO-31 renal, 30.6%; in the assay on TK-10 renal, 97.1%; in the assay on ACHN renal, 31%; with CAKI-1 renal it was 25.7%; in the assay on A498 renal it was 101%. Also, the growth with MOLT-4 leukemia is 56.1%.
`COc1ccc(/C=N/Nc2cc(=O)[nH]c3ccc(Cl)cc23)cc1`: the growth in the assay with HCT-15 colon was 39.5%; in the assay with HT29 colon, 3.92% (active); in the assay on SNB-75 CNS, 99%; in the assay with SNB-19 CNS, 85.8%; in the assay with U251 CNS it was 28.9%; with PC-3 prostate it was 59.1%. For the same compound, the growth with SK-MEL-5 melanoma was 38.2%; with UACC-62 melanoma it was 77.3%; in the assay on LOX IMVI melanoma, 37.2%; with SK-MEL-28 melanoma, 87.2%; in the assay on SK-MEL-2 melanoma, 48.8%; in the assay on EKVX NSCLC, 63.8%. The growth in the assay with SN12C renal is 62.3%; in the assay with UO-31 renal, 94.7%; in the assay on TK-10 renal, 12.5%; in the assay with ACHN renal, 72.7%; in the assay on CAKI-1 renal it was 86.2%; in the assay on A498 renal it was 80.7%. The figures for the growth with CCRF-CEM leukemia and in the assay with MOLT-4 leukemia were 38.2% and 30.4%, respectively.
Take `O=S(=O)(NCCCNc1cc(-c2c(-c3cccc(O)c3)nc3sccn23)ccn1)c1cccc2ccccc12`: the growth is 24.4% in the assay on HCT-15 colon; 36.1% in the assay on HT29 colon; 4.78% (active) in the assay with SNB-75 CNS; 66.5% in the assay with SNB-19 CNS; 46.2% in the assay with U251 CNS; 30.4% in the assay with PC-3 prostate. Also, the growth was 37.3% in the assay on SK-MEL-5 melanoma; 39% with UACC-62 melanoma; 33% in the assay with LOX IMVI melanoma; 67.3% with SK-MEL-28 melanoma; 59.8% in the assay on SK-MEL-2 melanoma; 50% in the assay on EKVX NSCLC. Further, the growth in the assay on SN12C renal is 21.1%; in the assay with UO-31 renal, 27.6%; with TK-10 renal it was 82.7%; in the assay with ACHN renal, 38.9%; in the assay on CAKI-1 renal, 36.1%; in the assay with A498 renal it was 59%. Further, the growth is 21.2% in the assay with CCRF-CEM leukemia and 26.4% in the assay with MOLT-4 leukemia.
Regarding `CCOC(=O)c1c2c(n(-c3ccc(C#N)cc3)c1-c1ccccc1)C=CCC2`, the growth is 76.9% in the assay with HCT-15 colon; 68.2% in the assay with HT29 colon; 83.9% in the assay on SNB-75 CNS; 98.4% with SNB-19 CNS; 99.7% with U251 CNS; 70.1% in the assay on PC-3 prostate. The growth with SK-MEL-5 melanoma is 92.8%; with UACC-62 melanoma, 75%; in the assay on LOX IMVI melanoma, 84%; with SK-MEL-28 melanoma, 102%; in the assay with SK-MEL-2 melanoma, 79.6%; with EKVX NSCLC, 93.2%. Further, the growth in the assay on SN12C renal is 101%; with UO-31 renal it was 81.8%; in the assay on TK-10 renal it was 96.5%; with ACHN renal it was 86.8%; in the assay on CAKI-1 renal it was 76.4%; with A498 renal, 96.7%. In addition, in the assay with MOLT-4 leukemia, the growth was 81.2%.
For the compound `O=C1NC(=O)C(Cn2cnc3ccccc32)N1` (configuration not stated), the growth with HCT-15 colon was 101%; in the assay on HT29 colon, 105%; in the assay with SNB-75 CNS, 85.7%; with SNB-19 CNS, 95.5%; with U251 CNS, 101%; with PC-3 prostate it was 95%. Moreover, the growth in the assay with SK-MEL-5 melanoma is 101%; with UACC-62 melanoma, 98.5%; in the assay with LOX IMVI melanoma it was 97.8%; in the assay with SK-MEL-28 melanoma, 104%; in the assay with SK-MEL-2 melanoma, 107%; with EKVX NSCLC, 100%. Besides, the growth was 98.6% with SN12C renal; 92.6% in the assay with UO-31 renal; 99.6% with TK-10 renal; 99.8% with ACHN renal; 101% in the assay on CAKI-1 renal; 76.6% with A498 renal. Moreover, the growth in the assay on CCRF-CEM leukemia is 102%; with MOLT-4 leukemia, 99.6%.
On to `CN1CCN(CC(=O)N2c3cccc4cccc(c34)N(C(=O)CN3CCN(C)CC3)C2c2cn(-c3ccccc3)nc2-c2cccc([N+](=O)[O-])c2)CC1`, for which the growth in the assay on HCT-15 colon was -13.6% (active); with HT29 colon it was -33.5% (active); in the assay with SNB-75 CNS it was 65%; in the assay with SNB-19 CNS, 24.9%; in the assay on U251 CNS, -64.4% (active); in the assay with PC-3 prostate, 22.6%. Moreover, the growth with SK-MEL-5 melanoma is -97.8% (active); in the assay on UACC-62 melanoma it was -83.6% (active); with LOX IMVI melanoma, -93.8% (active); in the assay with SK-MEL-28 melanoma it was -89.5% (active); with SK-MEL-2 melanoma, -47.6% (active); with EKVX NSCLC, 17.8%. Also, the growth was -21.5% (active) with SN12C renal; 26.2% with UO-31 renal; -19.4% (active) in the assay with TK-10 renal; -31.1% (active) in the assay on ACHN renal; 14.4% in the assay with CAKI-1 renal; 44.6% with A498 renal. For the same compound, the growth in the assay on MOLT-4 leukemia was -11.6% (active).
`NCCNc1nc2ccccc2c2c(=O)c3cc(F)ccc3sc12`: the growth was 51.2% in the assay on HCT-15 colon; 14.4% in the assay with HT29 colon; 71.2% with SNB-75 CNS; 78.1% with SNB-19 CNS; 64.7% in the assay on U251 CNS; 80.2% in the assay with PC-3 prostate. The growth in the assay on SK-MEL-5 melanoma was 93.9%; with UACC-62 melanoma it was 102%; in the assay with LOX IMVI melanoma, 24.2%; in the assay on SK-MEL-28 melanoma, 107%; with SK-MEL-2 melanoma, 112%; in the assay with EKVX NSCLC, 78.2%. Moreover, the growth in the assay on SN12C renal is 71.1%; with UO-31 renal, 47.3%; in the assay with TK-10 renal, 101%; with ACHN renal, 54.5%; with CAKI-1 renal, 45.1%; in the assay on A498 renal, 49.4%. Besides, the growth with CCRF-CEM leukemia is 45.7%; with MOLT-4 leukemia it was 46.6%.
`COc1ccc2c(c1)c(-c1nn3cc(-c4cccs4)nc3s1)cn2C`: the growth with HCT-15 colon was 47.6%; with HT29 colon it was 52.1%; in the assay on SNB-75 CNS it was 50.3%; in the assay on SNB-19 CNS, 82.5%; in the assay on U251 CNS, 65.9%; in the assay on PC-3 prostate, 69.6%. The growth in the assay with SK-MEL-5 melanoma is 66.7%; in the assay on UACC-62 melanoma, 64.1%; with LOX IMVI melanoma, 54.1%; in the assay on SK-MEL-28 melanoma it was 97.8%; with SK-MEL-2 melanoma, 91.5%; with EKVX NSCLC, 66.2%. The growth in the assay with SN12C renal was 79.3%; with UO-31 renal, 39.3%; in the assay with TK-10 renal, 73.3%; in the assay with ACHN renal it was 69.9%; in the assay on CAKI-1 renal, 55.3%; with A498 renal it was 50.3%. The growth in the assay on CCRF-CEM leukemia was 67%; in the assay with MOLT-4 leukemia, 45.7%.

(Values after PubChem BioAssay (NCI).)
